Vif-APOBEC3F blk – blocks the Vif interaction with APOBEC3F. HeLa A3F-eYFP + Vif (tagged APOBEC3F with the HIV-1 protein that degrades it), YFP fluorescence increase. Potency, µM (top dose mostly 46.1 µM), without a hit: top-dose activity, negative = active. 390,000 tested, 0.2% active. AID 602313; further: potency means the concentration at half of the fitted maximal effect; % of control where 0% means no effect; nearly all actives have a fitted effect of over 65% in size
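HeLa cells stably expressing A3F-eYFP plus Vif, plated and incubated overnight at 37 deg C, then exposed to compounds overnight at 37 deg C. Blocked degradation read as raised yellow fluorescence (Ex 488/Em 500-530).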
IL1B secr inh – blocks inflammasome-driven IL-1 beta release; 360,000 tested, 4.7% active; THP-1 LPS/ATP IL-1B secretion, AlphaLISA, 16 h; stronger effect = lower value; AID 743279; activity change, % at 57.5 µM; in the data active means activity change below about -50%; inconclusive means mostly about -30% to -49%; further: on the % scale 0 is the no-effect control and ±100 the full control effect
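THP-1 cells pretreated 1 hr with compounds (up to 57.5 uM final), then stimulated with LPS (250 ng/mL final) plus ATP (1.25 mM final); secreted IL-1B measured by AlphaLISA after 16 hr, decreased signal indicating inhibition.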
Vif-A3G inh – blocks the Vif interaction with human APOBEC3G; Q9HC16; HeLa A3G-eYFP + Vif (tagged APOBEC3G with the HIV-1 protein that degrades it), YFP fluorescence, overnight; Potency, µM (highest dose often 46.1 µM), for the others: top-dose activity, negative = active, hits mostly inhibitors; 410,000 tested, 0.076% active; AID 602310; further: potency means the concentration at half of the fitted maximal effect; on the % scale 0 is the no-effect control and ±100 the full control effect; nearly all actives have a fitted effect of over 60% in size
Target sequence (Q9HC16 whole entry, looked up): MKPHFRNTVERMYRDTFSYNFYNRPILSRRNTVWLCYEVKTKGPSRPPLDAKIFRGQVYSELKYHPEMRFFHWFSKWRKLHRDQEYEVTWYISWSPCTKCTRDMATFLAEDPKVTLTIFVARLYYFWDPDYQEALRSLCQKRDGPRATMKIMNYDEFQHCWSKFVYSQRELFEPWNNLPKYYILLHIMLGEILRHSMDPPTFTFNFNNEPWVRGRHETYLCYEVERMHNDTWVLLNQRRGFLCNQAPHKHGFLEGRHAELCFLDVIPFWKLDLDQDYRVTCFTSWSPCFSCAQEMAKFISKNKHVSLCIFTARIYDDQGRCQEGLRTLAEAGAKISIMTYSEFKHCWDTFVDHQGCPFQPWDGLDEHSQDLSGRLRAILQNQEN
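HeLa cells stably expressing Vif and C-terminally eYFP-tagged A3G, seeded overnight at 37 deg C, then exposed to compound by pintool overnight at 37 deg C. Rise in yellow fluorescence (Ex 488/Em 500-530, Acumen) marks blocked Vif-driven A3G degradation.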
MCF10A rereplic – DNA re-replication induction in MCF 10a cells. Potency, µM (doses to about 46.1 µM), for inactives: at the top dose activity, positive = re-replication, most hits filed as activators. 350,000 tested, 2.9% active. MCF 10A DNA re-replication, Hoechst nuclear intensity, 48 h. AID 624296; further: potency means the concentration at half of the fitted maximal effect; % of control where 0% means no effect; nearly all actives have a fitted effect of over 50% in size
Giardia killer – kills Giardia lamblia. Giardia lamblia trophozoite viability. activity change, % at 7.66 µM, hits read low. 340,000 tested, 0.15% active; in the data active means activity change below about -80%; inconclusive means between about -30% and that limit;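 further: parasites exposed to compound for two days anaerobically before the ATP read; on the % scale 0 is the no-effect control and ±100 the full control effect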
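Luminescent ATP signal served as the viability read-out, measured 15-30 min after adding ATP detection reagent to trophozoites that had been incubated with compounds for 48 hrs at 37 deg C anaerobically at 100 cells/well.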
SW480 rerep – DNA re-replication induction in SW480 cells. SW480 DNA re-replication, Hoechst DNA content imaging, 48 h. Potency, µM (highest dose often 46.1 µM), without a hit: at the highest dose re-replication activation, usual class: activators. 340,000 tested, 1.8% active; further: potency means the concentration at half of the fitted maximal effect; % of control where 0% means no effect; nearly all actives have a fitted effect of over 55% in size
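DNA re-replication was detected as more nuclei of elevated Hoechst intensity after 48 hr exposure to compound (23 nL pinned per well of 250 cells).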
Starred values were filed as active, the others as inactive; i = inactive; ? = inconclusive; · = no result given; [ ] = dose if it differs, or a comment. Compounds with a hit are over-represented: about 6.9% of the library has one in this group of screens. Unless noted, the call rests on the fitted dose curve; in most records, active means well fitted curve in the direction sought with a large enough effect; inconclusive means small, poorly fitted or top-dose-only effect, or another doubt; inactive means no such curve, though single readings can be large; an effect the other way counts as inactive or inconclusive.

SMILES | Vif-APOBEC3F blk | IL1B secr inh | Vif-A3G inh | MCF10A rereplic | Giardia killer | SW480 rerep
COc1ccc2c(n1)Sc1nc3ccccc3nc1N2 | ? | 16 | ? | 21µM* | 4 | ?
CCOc1c(Cl)cc(CNc2ccc(N3CCCC3)cc2)cc1OC | -13% | -72* | ? | ? | -17 | 10µM*
Cc1ccc(C)c(S(=O)(=O)Nc2cc(SCC(=O)O)c(O)c3ccccc23)c1 | -1% | -98* | ? | ? | 11 | ?
O=C(CSc1nc2ccccc2nc1Cc1ccccc1F)Nc1cccc(C(F)(F)F)c1 | -2% | · | 2% | · | · | ·
O=C(C1=C[C@H](C2CCCCC2)C[C@H](OCc2ccc(CO)cc2)O1)N1CCN(Cc2ccc3c(c2)OCO3)CC1 | 4% | -70* | -2% | ? | 5 | -5%[9.22 µM]
C=CCc1c(O)c(CC)cc2c(C)cc(=O)oc12 | -3% | 84 | -8% | 4% | -5 | 12µM*
CC(=O)Nc1cc(C(F)(F)F)ccc1N1CCOCC1 | -2% | 17 | 1% | -3% | 9 | -6%
O=C(NCc1ccccn1)C1CC(c2ccc(F)cc2)=NO1 (centres undefined) | 9% | 8 | -5% | 13% | -8 | -5%
O=C(CNC(=O)c1ccc(F)cc1)N/N=C/c1cc(Br)ccc1OC(=O)/C=C/c1ccco1 | -10% | 149 | 0% | ? | -11 | ?
COc1ccccc1C(=O)Nc1ccccc1OCc1cc(=O)n2cc(C)sc2n1 | 9% | · | 6% | · | · | ·
Cc1nnc(SCc2cc(=O)[nH]c(/N=C(\N)Nc3ccccc3)n2)s1 | -15% | 22 | -23% | 18µM* | -16 | ?
CC(/C=N/NC(=O)Cc1cccs1)=C\c1ccccc1 | 2% | -3 | -4% | ? | -28 | 21%
COc1ccccc1N(CC(=O)NC1CCCC1)C(=O)c1oc(C(C)(C)C)cc1C | -2% | -91* | 6% | 11% | 3 | 6%
O=C(Nc1nccs1)c1cc2c(s1)-c1ccccc1OC2 | ? | 79 | -12% | 9.2µM* | 2 | 16µM*
CC(=O)Nc1nc2ccccc2n1CCOc1ccccc1 | 0% | 24 | 0% | ? | 22 | 14%
COc1cc(/C=N/Nc2ccccn2)cc(OC)c1O | 15% | -100* | -1% | -17% | 2 | 19%
CC(C)NC(=O)COC(=O)CNC(=O)C1CCCCC1 | · | · | 2% | · | -7 | ·
CC(C)CC(CSc1ccc(Br)cc1)N1CCN(C)CCC1=O (centres undefined) | · | · | 2% | · | 25 | ·
Cc1ccc(N=C2C(=O)Nc3ccccc32)cc1 | -4% | 17 | 0% | 1% | 8 | -12%
CCOC(=O)[C@H](CCc1ccccc1)N[C@@H](C)C(=O)N1Cc2ccccc2C[C@H]1C(=O)O | -1% | 4 | -2% | 0.12µM* | -24 | 0%
COc1ccc(CNC(=O)Nc2cn(CC(C)C)c(=O)c3ccccc23)cc1 | -7% | · | -2% | · | · | ·
CC(=O)N(Cc1ccccc1)c1c(N)nc(N)[nH]c1=O | 6% | -103* | 0% | 0% | -16 | -30%
CCCCCN(C(=O)CCC(=O)OCc1ccc(C(C)(C)C)cc1)c1c(N)n(CCCC)c(=O)[nH]c1=O | -19% | i | -21% | 21µM* | 13 | -1%
CC1CCC(C(C)C)C(OC(=O)COC(=O)c2ccc(N)cc2)C1 (centres undefined) | -9% | 0 | 3% | 23µM* | 0 | -9%
O=C(c1ccc(-c2ccccc2)c(F)c1)C1CCCN(CCCn2cccn2)C1 (centres undefined) | 2% | ? | 0% | ? | 20 | 4%
C/C(=N\NC(=O)c1ccc(N/N=C(\C)c2ccncc2)cc1)c1ccncc1 | 21% | -82* | -15% | ? | 10 | 7%
Cc1ccc(NS(=O)(=O)c2ccccc2)c(C)c1 | · | · | 2% | · | 11 | ·

Screens deposited in PubChem by National Center for Advancing Translational Sciences (NCATS).
